Measured values reported in PubChem BioAssay (NCATS).
Inconclusive results are not listed. Calls of active or inactive are those of the source. Unless noted, calls come from the whole dose curve. Square brackets hold non-standard residues; d marks the D form. Peptide text beside a SMILES is read from it. ξ: configuration not given here. d(hArg(Et2)) = CCN=C(NCC)NCCCC[C@@H](N)C(=O)O; hArg(Et2) = CCN=C(NCC)NCCCC[C@H](N)C(=O)O; Phe(4-Cl) = N[C@@H](Cc1ccc(Cl)cc1)C(=O)O; ξ2Nal = NC(Cc1ccc2ccccc2c1)C(=O)O; 3Pal = N[C@@H](Cc1cccnc1)C(=O)O; ξP = O=C(O)C1CCCN1

Tests used:
[1] = Primary qHTS for inhibitors of SARS-S pseudo-typed particle cell entry (AID 1479145); details: outcome: dose series up to 57.1 µM unless noted; note: nearly all actives have a fitted effect of over 45% in size
[2] = Primary qHTS for Huh7 cytotoxicity: counterscreen for inhibitors of MERS-S pseudotyped particle cell entry (AID 1479147); details: outcome: dose series up to 57.1 µM unless noted
[3] = Primary qHTS for inhibitors of MERS-S pseudo-typed particle cell entry (AID 1479149); details: outcome: dose series up to 57.1 µM unless noted; note: nearly all actives have a fitted effect of over 60% in size
[4] = Primary qHTS for Vero E6 cytotoxicity: counterscreen for inhibitors of SARS-S pseudo-typed particle cell entry (AID 1479150); details: outcome: dose series up to 57.1 µM unless noted
[5] = Cytotoxicity counterscreen for inhibitors of SARS-CoV-2 cell entry (AID 1645845); details: outcome: dose series up to 57.1 µM unless noted; note: nearly all actives have a fitted effect of over 50% in size
Summary of the method: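 After a 15 min room-temperature ATPLite 1step step, luminescence reflected ATP remaining in HEK293-ACE2 cells exposed to compound for 1 h plus 48 h at 37 C, with percent activity set by cell and no-cell controls.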

[6] = Confirmatory qHTS to identify inhibitors of SARS-CoV-2 cell entry (AID 1645844); note: potency is the fitted concentration of half-maximal effect; nearly all actives have a fitted effect of over 45% in size
Summary of the method: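 Using stable human ACE2 Expi293F cells, compounds preincubated 1 hr before spike pseudoparticle infection; luciferase signal after 48 hr at 37C, 5% CO2, normalised to spike PP and no-fusion-protein PP wells.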

[7] = Primary qHTS to identify inhibitors of SARS-CoV-2 cell entry (AID 1645846); details: SARS-CoV-2 pseudovirus cell entry assay, luminescence; for Potency: activity change, negative = inhibition: at 57.1 µM (top of the series) unless noted, outcome: at 57.1 µM (top of the series) unless noted; for all read-outs here: nearly all actives have a fitted effect of over 45% in size
Summary of the method: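 HEK293-ACE2 (Expi293F, stable hACE2), 1500 cells/well, o/n 37C; cpd 23 nL pin, 1 h; MLV-PP w/ SARS-CoV-2-S (Wuhan-Hu-1, Δ19 C-term); 48 h 37C; Bright-Glo luminescence; normalized vs S-PP and bald PP.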

[8] = VSVG counterscreen qHTS to identify inhibitors of SARS-CoV-2 cell entry (AID 1645847); note: potency is the fitted concentration of half-maximal effect; nearly all actives have a fitted effect of over 65% in size
Summary of the method: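 Expi293F/hACE2 cells, overnight plating; cpd 1 h, 37C/5% CO2; + VSV-G PP (MLV pseudotyping), 48 h; supernatant removed, Bright-Glo luciferase read. Norm: VSV-G PP and bald PP wells.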

[9] = target: Cytochrome P450 2D6 (Homo sapiens) (UniProt P10635); test: Cytochrome P450 family 2 subfamily D member 6 (CYP2D6) small molecule antagonists: luciferase biochemical (cell-free) qHTS assay (AID 1645840; active = well fitted curve in the direction sought with a large enough effect in the repeat runs; an effect the other way counts as inactive or inconclusive; note: nearly all actives have a fitted effect of over 55% in size; note: potency is the fitted concentration of half-maximal effect)
Chain of Cytochrome P450 2D6 (Homo sapiens) (P10635 whole entry, looked up): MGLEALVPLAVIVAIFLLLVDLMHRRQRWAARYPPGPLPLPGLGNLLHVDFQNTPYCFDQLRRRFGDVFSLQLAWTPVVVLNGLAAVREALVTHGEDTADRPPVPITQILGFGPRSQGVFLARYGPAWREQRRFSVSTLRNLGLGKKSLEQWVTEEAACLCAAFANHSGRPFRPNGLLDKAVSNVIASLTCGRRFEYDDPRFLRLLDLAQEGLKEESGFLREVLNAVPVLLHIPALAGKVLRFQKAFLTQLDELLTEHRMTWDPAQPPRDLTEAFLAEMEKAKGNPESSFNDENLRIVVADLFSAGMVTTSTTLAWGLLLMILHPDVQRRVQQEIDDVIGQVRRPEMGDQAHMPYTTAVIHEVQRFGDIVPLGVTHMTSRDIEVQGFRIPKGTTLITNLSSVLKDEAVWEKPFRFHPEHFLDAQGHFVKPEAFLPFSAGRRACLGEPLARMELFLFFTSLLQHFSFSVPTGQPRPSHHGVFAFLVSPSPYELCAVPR
Summary of the method: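 P450-Glo CYP2D6 system: proluciferin substrate converted by enzyme to luciferin, read by luminescence proportional to activity. Enzyme-substrate mix with compound 10 min at room temperature, then NADPH regeneration 1 h before detection reagent.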

[10] = target: Glutathione peroxidase 1 (Homo sapiens) (UniProt P07203); test: Primary qHTS Assay for Inhibitors of Recombinant Selenoprotein Glutathione Peroxidase 1 (GPX1) (AID 1845191; active = well fitted curve in the direction sought with a large enough effect; an effect the other way counts as inactive or inconclusive; note: nearly all actives have a fitted effect of over 65% in size)
Chain of Glutathione peroxidase 1 (Homo sapiens) (P07203 whole entry, looked up): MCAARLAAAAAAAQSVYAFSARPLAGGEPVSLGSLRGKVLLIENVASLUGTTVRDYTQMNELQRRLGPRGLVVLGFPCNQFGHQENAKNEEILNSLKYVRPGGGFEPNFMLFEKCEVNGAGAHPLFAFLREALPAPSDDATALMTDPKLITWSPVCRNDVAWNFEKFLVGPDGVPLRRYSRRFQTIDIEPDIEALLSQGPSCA
Summary of the method: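 GPX1 10 nM, GR 100 nM, GSH 1 mM, NADPH 0.5 mM, CHP 0.5 mM (final). 30-min cpd preincubation, RT. Ex340/Em450 read t=0, t=15 min.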

[11] = target: Phospholipid hydroperoxide glutathione peroxidase GPX4 (Homo sapiens) (UniProt P36969); test: Primary qHTS Assay for Inhibitors of Recombinant Selenoprotein Glutathione Peroxidase 4 (GPX4) (AID 1845192; active = well fitted curve in the direction sought with a large enough effect; an effect the other way counts as inactive or inconclusive; note: nearly all actives have a fitted effect of over 65% in size)
Chain of Phospholipid hydroperoxide glutathione peroxidase GPX4 (Homo sapiens) (P36969 whole entry, looked up): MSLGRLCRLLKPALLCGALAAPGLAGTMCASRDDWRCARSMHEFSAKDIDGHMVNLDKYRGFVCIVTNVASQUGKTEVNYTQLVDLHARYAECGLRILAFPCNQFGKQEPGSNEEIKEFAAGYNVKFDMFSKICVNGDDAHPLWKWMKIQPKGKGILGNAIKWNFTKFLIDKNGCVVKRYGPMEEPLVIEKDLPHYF
Summary of the method: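 qHTS, GR-coupled: GPX4 200 nM + cpd 30 min RT → GSH 1 mM, NADPH 0.5 mM, GR 100 nM → CHP 0.5 mM start; fluor 340/450 at t0 and t15 min; no-enzyme wells as control.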

[12] = Confirmatory qHTS for VERO E6 Cytotoxicity Assay: Counterscreen for SARS-CoV-2 CPE Assay (AID 1508605); note: nearly all actives have a fitted effect of over 60% in size

O=C(Cn1c(=O)sc2ccc(Cl)cc21)N1CCN(CCO)CC1
inactive: Potency [1] | Potency [2] | Potency [3] | Potency [4] | Potency [5]

CC1(C)S[C@@H]2[C@H](NC(=O)C(C(=O)O)c3ccsc3)C(=O)N2[C@H]1C(=O)O (stereo not given in full)
inactive: Potency [1] | Potency [2] | Potency [3] | Potency [4]

C=C1C[C@@H]2CC[C@@]34C[C@H]5O[C@H]6[C@@H](O3)[C@H]3O[C@H](CC[C@@H]3O[C@H]6[C@H]5O4)CC(=O)C[C@@H]3[C@@H](OC)[C@@H](C[C@H](O)CN)O[C@H]3C[C@H]3O[C@@H](CC[C@@H]1O2)C[C@@H](C)C3=C
-84.4%: activity change, negative = inhibition ([7]; at 57.1 µM (top of the series))
-91.9%: activity change, negative = inhibition ([7]; at 11.3 µM (top of the series))
inactive: Potency [1] | Potency [2] | Potency [3] | Potency [4] | Potency [5]
active: Potency [6] 221 nM | Potency [8] 111 nM

COc1ccc(/C=C/C(=O)OCCC(C)C)cc1
inactive: Potency [1] | Potency [2] | Potency [3] | Potency [4] | Potency [5]

CC[C@H]1OC(=O)C[C@@H](OC(C)=O)[C@H](C)[C@@H](O[C@@H]2O[C@H](C)[C@@H](O[C@H]3C[C@@](C)(O)[C@@H](OC(=O)CC(C)C)[C@H](C)O3)[C@H](N(C)C)[C@H]2O)[C@@H](CC=O)C[C@@H](C)C(=O)/C=C/C(C)=C/[C@@H]1CO[C@@H]1O[C@H](C)[C@@H](O)[C@@H](OC)[C@H]1OC
inactive: Potency [1] | Potency [2] | Potency [3] | Potency [4]

CCOC(=O)C=C(C)C=CC[C@@H](C)CCCC(C)C
inactive: Potency [1] | Potency [2] | Potency [3] | Potency [4] | Potency [9] | Potency [5] | Potency [10]

C[C@]12C[C@@H]3S[C@H]3C[C@@H]1CC[C@H]1[C@H]3CC[C@@H](O)[C@@]3(C)CC[C@@H]12
inactive: Potency [1] | Potency [2] | Potency [3] | Potency [4] | Potency [9] | Potency [5] | Potency [7]

CCNC(=NCCCC[C@H](NC(=O)[C@H](CC(C)C)NC(=O)[C@@H](CCCCN=C(NCC)NCC)NC(=O)[C@@H](Cc1ccc(O)cc1)NC(=O)[C@@H](CO)NC(=O)[C@H](Cc1cccnc1)NC(=O)[C@H](Cc1ccc(Cl)cc1)NC(=O)C(Cc1ccc2ccccc2c1)NC(C)=O)C(=O)N1CCCC1C(=O)N[C@H](C)C(N)=O)NCC (stereo not given in full) (Ac-[ξ2Nal][Phe(4-Cl)][3Pal][dS][dY][d(hArg(Et2))]L[hArg(Et2)][ξP][dA]-NH2)
inactive: Potency [1] | Potency [2] | Potency [3] | Potency [4]
active: Potency [6] 1210 nM | Potency [8] 857 nM

CC(=O)O[C@]1(C(C)=O)CC[C@H]2[C@@H]3C[C@H](C)C4=CC(=O)C=C[C@]4(C)[C@@]3(F)[C@@H](O)C[C@@]21C
inactive: Potency [1] | Potency [2] | Potency [3] | Potency [4] | Potency [5]

CN(C)CC(=O)O
inactive: Potency [1] | Potency [2] | Potency [3] | Potency [4]

CC(Cc1ccc2c(c1)OCO2)NCC(O)c1ccc(O)c(O)c1 (stereo not given)
active: Potency [9] 674 nM
inactive: Potency [1] | Potency [2] | Potency [3] | Potency [4] | Potency [5] | Potency [10]

COc1ccc2c(O[C@H]3CC4C(=O)N(C)CCCC/C=C\[C@@H]5C[C@@]5(C(=O)NS(=O)(=O)C5CC5)NC(=O)[C@@H]4C3)cc(-c3nc(C(C)C)cs3)nc2c1C (stereo not given in full)
inactive: Potency [1] | Potency [2] | Potency [3] | Potency [4] | Potency [5]

COCC(=O)Nc1cc(Sc2ccccc2)ccc1N=C(NC(=O)OC)NC(=O)OC
inactive: Potency [1] | Potency [2] | Potency [3] | Potency [4]

NCCCC(N)C(=O)O (stereo not given)
inactive: Potency [1] | Potency [2] | Potency [3] | Potency [4] | Potency [5]

C=C1CCN([C@H](C)[C@](O)(Cn2cncn2)c2ccc(F)cc2F)CC1
inactive: Potency [1] | Potency [2] | Potency [3] | Potency [4] | Potency [5]

CC(C)[C@@H](C)/C=C/[C@@H](C)[C@H]1CC[C@H]2/C(=C/C=C3\C[C@@H](O)CC[C@@H]3C)CCC[C@]12C
inactive: Potency [1] | Potency [2] | Potency [3] | Potency [4]

CC1(C)[C@H](C=C(Cl)Cl)[C@@H]1C(=O)OCc1c(F)c(F)cc(F)c1F
inactive: Potency [1] | Potency [2] | Potency [3] | Potency [4] | Potency [9] | Potency [5] | Potency [7] | Potency [10] | Potency [11]

O=C(OCCN(CCO)CCO)c1ccccc1O
inactive: Potency [1] | Potency [2] | Potency [3] | Potency [4]

CNCC(O)c1ccc(OC(=O)C(C)(C)C)c(OC(=O)C(C)(C)C)c1 (stereo not given)
inactive: Potency [1] | Potency [2] | Potency [3] | Potency [4] | Potency [5]

[2H]C([2H])([2H])C(CCC[C@@H](C)[C@H]1CC[C@H]2/C(=C/C=C3\C[C@@H](O)C[C@H](O)C3=C)CCC[C@]12C)C([2H])([2H])[2H]
inactive: Potency [1] | Potency [2] | Potency [3] | Potency [4]

CC1CC2C3CCC4=CC(=O)C=CC4(C)C3(F)C(O)CC2(C)C1(O)C(=O)COC(=O)c1cccc(S(=O)(=O)O)c1 (stereo not given)
inactive: Potency [1] | Potency [2] | Potency [3] | Potency [4]

NC(=O)[C@H]1O[C@@H](O)[C@H](O)[C@@H](O)[C@@H]1O
inactive: Potency [1] | Potency [2] | Potency [3] | Potency [4]

CCC(=O)Oc1ccc2c(c1)CC[C@@H]1[C@H]2CC[C@]2(C)[C@@H](OC(=O)CC)CC[C@@H]12
inactive: Potency [1] | Potency [2] | Potency [3] | Potency [4]

CC(C)(C)c1ccc(CN2CCN(C(c3ccccc3)c3ccc(Cl)cc3)CC2)cc1 (stereo not given)
inactive: Potency [1] | Potency [2] | Potency [3] | Potency [4] | Potency [12]
